Values joined by “and” are separate entries in the source; they are usually repeats but may differ in a detail not shown here. Equal values may be shown once. Out of some 5,500 compounds screened, about 2,000 (36%) were called active. About 18% were inconclusive and are not listed. No stated cut-off is given here; in the data, active means normalized growth mostly below about 0.91 (no sharp cut-off); inconclusive means no clear call, values can overlap the other calls; inactive means mostly above about 0.92. Some of the results follow.
Experiment: chemical genetic growth profiling, strain panel (AID 1159580);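 further: tested at 20 µM; growth read once vehicle control cultures reached saturation at 30 °C; 1 = growth at the plate median or of vehicle wells; lower values mean less growth of the strain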
Conditions: growth OD

Measured: normalized growth

COC(=O)C1=CCCN(C)C1
inactive: S. cerevisiae deletion strains, locus YKL068W, hits give low values 0.996 | S. cerevisiae deletion strains, locus YKL085W, strain MDH1 (second series), hits give low values 0.997 | S. cerevisiae deletion strains, locus YKL085W, strain MDH1, hits give low values 0.997 | S. cerevisiae deletion strains, locus YKL160W, strain elf1, hits give low values 1.03 | S. cerevisiae deletion strains, locus YKL190W, strain CNB1, hits give low values 1 | S. cerevisiae deletion strains, locus YKR001C, strain vps1, hits give low values 1.01 | S. cerevisiae deletion strains, locus YKR026C, strain gcn3, hits give low values 1.01 | S. cerevisiae deletion strains, locus YKR091W, strain srl3, hits give low values 1.01 | S. cerevisiae deletion strains, locus YLL001W, strain dnm1, hits give low values 0.989 | S. cerevisiae deletion strains, locus YLL026W, hits give low values 1.02 | S. cerevisiae deletion strains, locus YLL041C, strain sdh2, hits give low values 0.991 | S. cerevisiae deletion strains, locus YLR027C, strain aat2, hits give low values 1 | S. cerevisiae deletion strains, locus YLR039C, strain RIC1, hits give low values 0.983 | S. cerevisiae deletion strains, locus YLR058C, strain SHM2, hits give low values 0.973 | S. cerevisiae deletion strains, locus YLR102C, strain apc9, hits give low values 1 | S. cerevisiae deletion strains, locus YLR113W, strain HOG1, hits give low values 0.994 | S. cerevisiae deletion strains, locus YLR221C, strain rsa3, hits give low values 0.992 | S. cerevisiae deletion strains, locus YLR258W, strain gsy2, hits give low values 1.01 | S. cerevisiae deletion strains, locus YLR262C, strain YPT6 (second series), hits give low values 0.986 | S. cerevisiae deletion strains, locus YLR262C, strain YPT6, hits give low values 0.953 | S. cerevisiae deletion strains, locus YLR268W, strain sec22, hits give low values 1 | S. cerevisiae deletion strains, locus YLR320W, strain mms22, hits give low values 0.961 | S. cerevisiae deletion strains, locus YLR330W, strain CHS5, hits give low values 0.991 | S. cerevisiae deletion strains, locus YLR342W, strain FKS1 (second series), hits give low values 1.01 | S. cerevisiae deletion strains, locus YLR342W, strain FKS1, hits give low values 0.995 | S. cerevisiae deletion strains, locus YLR357W, strain rsc2, hits give low values 1.01 | S. cerevisiae deletion strains, locus YLR370C, strain arc18, hits give low values 1 | S. cerevisiae deletion strains, locus YLR371W, strain rom2, hits give low values 0.999 | S. cerevisiae deletion strains, locus YLR384C, strain iki3, hits give low values 1.02 | S. cerevisiae deletion strains, locus YLR418C, strain cdc73, hits give low values 1.02 | S. cerevisiae deletion strains, locus YML016C, strain PPZ1, hits give low values 0.987 | S. cerevisiae deletion strains, locus YML032C, strain rad52, hits give low values 0.983 | S. cerevisiae deletion strains, locus YML120C, strain ndi1, hits give low values 1 | S. cerevisiae deletion strains, locus YML124C, strain tub3, hits give low values 0.994 | S. cerevisiae deletion strains, locus YMR058W, strain fet3, hits give low values 1.03 | S. cerevisiae deletion strains, locus YMR078C, strain ctf18, hits give low values 0.996 | S. cerevisiae deletion strains, locus YMR125W, strain sto1, hits give low values 1.02 | S. cerevisiae deletion strains, locus YMR129W, hits give low values 1 | S. cerevisiae deletion strains, locus YMR205C, strain PFK2, hits give low values 0.955 | S. cerevisiae deletion strains, locus YMR223W, strain ubp8, hits give low values 0.981 | S. cerevisiae deletion strains, locus YMR231W, strain pep5, hits give low values 1.01 | S. cerevisiae deletion strains, locus YMR263W, strain SAP30, hits give low values 0.984 | S. cerevisiae deletion strains, locus YMR307W, strain GAS1, hits give low values 1.01 and 0.99 | S. cerevisiae deletion strains, locus YNL067W, strain RPL9B, hits give low values 0.979 | S. cerevisiae deletion strains, locus YNL071W, strain lat1, hits give low values 1.01 | S. cerevisiae deletion strains, locus YNL128W, strain TEP1, hits give low values 0.986 | S. cerevisiae deletion strains, locus YNL153C, strain GIM3, hits give low values 0.983 | S. cerevisiae deletion strains, locus YNL175C, strain NOP13, hits give low values 1.04 | S. cerevisiae deletion strains, locus YNL183C, strain NPR1, hits give low values 0.953 | S. cerevisiae deletion strains, locus YNL197C, strain WHI3, hits give low values 1 | S. cerevisiae deletion strains, locus YNL209W, strain ssb2, hits give low values 1 | S. cerevisiae deletion strains, locus YNL224C, strain SQS1, hits give low values 1 | S. cerevisiae deletion strains, locus YNL233W, strain BNI4, hits give low values 0.99 | S. cerevisiae deletion strains, locus YNL248C, strain rpa49, hits give low values 1.02 | S. cerevisiae deletion strains, locus YNL250W, strain rad50, hits give low values 0.993 | S. cerevisiae deletion strains, locus YNL271C, strain bni1, hits give low values 0.995 | S. cerevisiae deletion strains, locus YNL298W, strain CLA4, hits give low values 1 | S. cerevisiae deletion strains, locus YNL307C, strain MCK1, hits give low values 0.996 | S. cerevisiae deletion strains, locus YNL322C, strain KRE1 (second series), hits give low values 1.03 | S. cerevisiae deletion strains, locus YNL322C, strain KRE1, hits give low values 0.985 | S. cerevisiae deletion strains, locus YNR049C, strain mso1, hits give low values 0.995 | S. cerevisiae deletion strains, locus YNR052C, strain pop2, hits give low values 0.995 | S. cerevisiae deletion strains, locus YOL006C, strain TOP1, hits give low values 0.981 | S. cerevisiae deletion strains, locus YOL012C, strain htz1 0.9 | S. cerevisiae deletion strains, locus YOL147C, strain pex11, hits give low values 0.992 | S. cerevisiae deletion strains, locus YOR001W, strain rrp6, hits give low values 0.971 | S. cerevisiae deletion strains, locus YOR061W, strain CKA2, hits give low values 0.968 | S. cerevisiae deletion strains, locus YOR069W, strain VPS5, hits give low values 0.997 | S. cerevisiae deletion strains, locus YOR070C, strain gyp1, hits give low values 1.01 | S. cerevisiae deletion strains, locus YOR080W, strain dia2, hits give low values 1 | S. cerevisiae deletion strains, locus YOR083W, strain WHI5 (second series), hits give low values 1.02 | S. cerevisiae deletion strains, locus YOR083W, strain WHI5, hits give low values 1.01 | S. cerevisiae deletion strains, locus YOR106W, strain vam3, hits give low values 1.04 | S. cerevisiae deletion strains, locus YOR136W, strain idh2, hits give low values 1 | S. cerevisiae deletion strains, locus YOR144C, strain elg1, hits give low values 0.997 | S. cerevisiae deletion strains, locus YOR184W, strain ser1, hits give low values 0.989 | S. cerevisiae deletion strains, locus YOR231W, strain MKK1, hits give low values 0.994 | S. cerevisiae deletion strains, locus YOR265W, strain rbl2, hits give low values 1 | S. cerevisiae deletion strains, locus YOR270C, strain vph1, hits give low values 1.01 | S. cerevisiae deletion strains, locus YOR290C, strain snf2, hits give low values 1.02 | S. cerevisiae deletion strains, locus YOR316C, strain cot1, hits give low values 0.993 | S. cerevisiae deletion strains, locus YPL051W, strain arl3, hits give low values 1.03 | S. cerevisiae deletion strains, locus YPL055C, strain LGE1, hits give low values 0.977 and 1.03 | S. cerevisiae deletion strains, locus YPL078C, strain atp4, hits give low values 1.03 | S. cerevisiae deletion strains, locus YPL106C, strain sse1, hits give low values 1.04 | S. cerevisiae deletion strains, locus YPL240C, strain hsp82, hits give low values 1 | S. cerevisiae deletion strains, locus YPL241C, strain CIN2, hits give low values 0.994 | S. cerevisiae deletion strains, locus YPL256C, strain CLN2, hits give low values 1 | S. cerevisiae deletion strains, locus YPR119W, strain clb2, hits give low values 0.991 | S. cerevisiae deletion strains, locus YPR141C, strain kar3, hits give low values 0.99 | S. cerevisiae deletion strains, locus YPR163C, strain tif3, hits give low values 0.999 | S. cerevisiae deletion strains, locus YPR167C, strain met16, hits give low values 1 | S. cerevisiae deletion strains, strain wtn01, hits give low values 0.994 | S. cerevisiae strains, strain wild type, hits give low values 0.993
